# Data: PubChem BioAssay AID651687 (Broad Institute, 2012)
# In all, about 350,000 compounds went through this assay and about 600 (0.17%) were called active.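 How the source made its calls: active means every replicate shows inhibition of at least 40%; inconclusive means mean inhibition at least 40% but some replicate below; inactive means the rest.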 Only a selection was taken, and actives are over-represented in it overall.
# Assay: inhibitors of PGC1a acetylation signal, primary screen, cell-based, U2OS, AlphaScreen, inhibitor mode (AID 651687);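 further: 0% = neutral control wells and 100% = positive control wells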
# Conditions: AlphaScreen anti-acetyl-lysine, at 15.6 µM, hits give high values, with virally co-expressed GCN5 acetyltransferase
row,Compound,inhibition
1,COc1cc(NC(=O)c2[nH]cnc2C(N)=O)cc(C(=O)Nc2cccc(C(F)(F)F)c2)c1,62.8% (active)
2,CCCNC(=O)C[C@H]1CC[C@H]2[C@@H](COC[C@H](O)CN2C(=O)CC)O1,3.49% (inactive)
3,CO[C@@H]1CN(C)C(=O)c2ccc(NS(C)(=O)=O)cc2OC[C@H](C)N(C(=O)C2CC2)C[C@H]1C,-8.93% (inactive)
4,C[C@H]1CN([C@@H](C)CO)C(=O)c2cc(-c3ccc(C#N)cc3)cnc2O[C@@H]1CN(C)Cc1ccncc1,-4.55% (inactive)
5,CCCC(=O)Nc1ccc2c(c1)C(=O)N(C)[C@@H]1CC[C@H](CC(=O)NCCN3CCCCC3)O[C@@H]1CO2,1.12% (inactive)
6,COc1ccccc1N1CCC(N2CCN(CC(C)(C)C)C(CCO)C2)CC1 (configuration not stated),10.6% (inactive)
7,CCOC(=O)c1ccc2[nH]c(C)c(CN3CCN(C)CC3)c(=O)c2c1,59.3% (active)
8,Cc1nc(=O)c(-c2ccccc2)c(C)n1-c1ccc(Br)cc1,-2.67% (inactive)
9,O=C(C[C@@H]1CC[C@@H](NC(=O)c2cccnc2)[C@H](CO)O1)NCCN1CCCCC1,6.21% (inactive)
10,CCCN1C[C@@H](C)[C@H](OC)CN(C)C(=O)c2cc(NC(=O)CC)ccc2OC[C@@H]1C,3.35% (inactive)
11,COc1ccc2c3c([nH]c2c1)[C@H](CO)N(Cc1ccccc1OC)CC31CCN(S(=O)(=O)c2ccccc2)CC1,8.15% (inactive)
12,CCC(=O)N(C)C[C@H]1Oc2cc(-c3ccc(C)cc3)ccc2S(=O)(=O)N([C@@H](C)CO)C[C@H]1C,-11.2% (inactive)
13,C/C=C/c1ccc([C@H]2[C@H]3CN(S(=O)(=O)c4ccccc4)CCCCN3[C@H]2CO)cc1,-5.04% (inactive)
14,COc1ccc(C#Cc2ccc([C@H]3[C@@H](CO)N4CCCCN(S(=O)(=O)c5cn(C)cn5)C[C@H]34)cc2)cc1,-2.67% (inactive)
15,C[C@@H]1CCCCO[C@H](CN(C)C(=O)c2ccccc2)[C@@H](C)CN([C@H](C)CO)C(=O)c2cc(NC(=O)c3ccccc3)ccc2O1,5.89% (inactive)
16,Cc1ccc(-c2c[n+](CC(=O)Nc3ccccc3)c3n2CCC3)cc1,43.3% (active)
17,COCC(=O)Nc1ccc2c(c1)OC[C@@H](C)N(Cc1cocn1)C[C@@H](C)[C@@H](OC)CN(C)C2=O,11.7% (inactive)
18,O=[N+]([O-])c1c(NCCO)cc(Sc2nc3ccccc3s2)c2nonc12,45% (active)
19,CO[C@H]1CN(C)C(=O)c2ccc(NC(=O)C3CC3)cc2OC[C@H](C)N(Cc2ccncc2)C[C@@H]1C,-7.97% (inactive)
20,CN(C)C(=O)c1ccc(-c2ccc(C3[C@@H]4CN(C(=O)Nc5ccccc5)C[C@H]3N4)cc2)cc1 (some centres not stated),-6.33% (inactive)
21,CO[C@@H]1CN(C)C(=O)c2ccc(NC(=O)c3ccccn3)cc2OC[C@@H](C)N(C(=O)C2CCCCC2)C[C@H]1C,-2.25% (inactive)
22,C[C@H]1CN([C@@H](C)CO)C(=O)c2cc(C#CC3CCCCC3)cnc2O[C@@H]1CN(C)C(=O)Cc1ccccn1,-16.1% (inactive)
23,O=C(C[C@H]1C[C@H]2c3cc(NC(=O)CC4CC4)ccc3O[C@H]2[C@H](CO)O1)NCc1cc(F)ccc1F,-0.32% (inactive)

row,Compound,inhibition
1,Cc1cc(C)nc(SC(C)C(=O)N/N=C/c2cccs2)n1 (configuration not stated),-4.85% (inactive)
2,Cc1[nH]c2ccc(C(=O)N3CCN(C)CC3)cc2c1C,1.27% (inactive)
3,O=C(C[C@@H]1C[C@@H]2c3cc(NC(=O)c4ccc5c(c4)OCO5)ccc3O[C@@H]2[C@H](CO)O1)NCCc1ccccc1,-4.93% (inactive)
4,CC[C@H]1CN2CCc3cc(OC)c(OC)cc3[C@@H]2C[C@@H]1C[C@H]1NCCc2cc(OC)c(OC)cc21,83.7% (active)
5,N#C[C@H]1[C@H](c2ccc(-c3cccc(F)c3)cc2)[C@@H](CO)N1C(=O)NC1CCCC1,4.29% (inactive)
6,CN1/C(=C\C(=O)c2oc3ccccc3c2N)C(C)(C)c2ccccc21,86.9% (active)
7,Cc1noc(C)c1S(=O)(=O)Nc1ccc2c(c1)CC(=O)N([C@@H](C)CO)C[C@H](C)[C@H](CN(C)S(=O)(=O)c1ccc(Cl)cc1)O2,10.3% (inactive)
8,C[C@@H](O)C#Cc1ccc([C@H]2[C@H](CO)N3CCCCN(C(=O)c4ccc(F)cc4)C[C@@H]23)cc1,-2.34% (inactive)
9,Cc1ccc(S(=O)(=O)Nc2ccc3c(c2)C(=O)N([C@@H](C)CO)C[C@H](C)[C@@H](CN(C)Cc2ccc4c(c2)OCO4)O3)cc1,1.59% (inactive)
10,C[C@@H]1CN([C@@H](C)CO)C(=O)c2cc(NS(C)(=O)=O)ccc2O[C@H]1CN(C)C(=O)Nc1ccc(F)cc1,0.678% (inactive)
11,CN1c2ccc(C#Cc3ccccc3F)cc2[C@@H]2[C@@H](CCN2C(=O)Cc2cccnc2)[C@H]1CO,-8.75% (inactive)
12,C[C@H]1CN([C@@H](C)CO)C(=O)c2cccc(NC(=O)Nc3ccccc3)c2O[C@H]1CN(C)S(=O)(=O)c1ccc(F)cc1,-3.23% (inactive)
13,O=C(CC(F)(F)F)N1C[C@H]2[C@@H](c3ccccc31)[C@H](CO)N2C(=O)Cc1cccnc1,0.596% (inactive)
14,COc1ccc(-c2cnc3c(c2)C(=O)N([C@@H](C)CO)C[C@H](C)[C@@H](CN(C)C(=O)C2CC2)O3)cc1,-1.45% (inactive)
15,CCNC(=O)Nc1ccc2c(c1)C(=O)N(C)[C@@H]1CC[C@@H](CC(=O)NC3CCCCC3)O[C@H]1CO2,1.93% (inactive)
16,O=C(Nn1cnnc1)c1ccc([N+](=O)[O-])cc1,-2.58% (inactive)
17,O=C(CC(F)(F)F)N1C[C@H]2[C@@H](c3ccccc31)[C@H](CO)N2C(=O)Cc1ccccc1,9.3% (inactive)
18,C[C@@H]1CN([C@H](C)CO)C(=O)c2cc(NS(=O)(=O)c3cn(C)cn3)ccc2O[C@@H](C)CCCCO[C@@H]1CN(C)C(=O)CCC(F)(F)F,-2.59% (inactive)
19,C[C@@H]1CN([C@H](C)CO)C(=O)c2cc(NC(=O)C3CCCCC3)ccc2O[C@@H](C)CCCCO[C@H]1CN(C)S(C)(=O)=O,6.77% (inactive)
20,CN(C)CC(=O)Nc1ccc2c(c1)[C@H]1C[C@H](CC(=O)NCc3ccc4c(c3)OCO4)O[C@@H](CO)[C@H]1O2,-4.35% (inactive)
21,CCCNC(=O)N[C@H]1C=C[C@@H](CC(=O)NC2CCCCC2)O[C@H]1CO,-18.5% (inactive)
22,CN1/C(=C\C=C2\N=C(c3ccc(F)cc3)OC2=O)C(C)(C)c2ccccc21,-0.203% (inactive)
23,CC(=O)N(C)C[C@@H]1Oc2ncc(C#CCc3ccccc3)cc2C(=O)N([C@H](C)CO)C[C@H]1C,2.72% (inactive)

row,Compound,inhibition
1,O=C(NC1=CC(=O)c2ccccc2C1=O)c1ccccc1,80.8% (active)
2,O=C(C1CCCC1)N1CC(=O)N2[C@@H](CO)[C@H](c3ccc(C#CC4CCCC4)cc3)[C@@H]2C1,-10.1% (inactive)
3,C[C@@H]1CN([C@H](C)CO)C(=O)Cc2cc(NC(=O)Cn3cnnn3)ccc2O[C@H]1CN(C)CC1CCCCC1,-7.22% (inactive)
4,CO[C@H]1CN(C)C(=O)c2ccc(NS(C)(=O)=O)cc2OC[C@@H](C)N(Cc2ccccc2)C[C@H]1C,4.39% (inactive)
5,COCC(=O)N1CC2(CN(C(=O)c3cccnc3)C2)c2c([nH]c3cc(OC)ccc23)[C@H]1CO,3.03% (inactive)
6,COc1ccc(S(=O)(=O)N(C)C[C@@H]2Oc3ccc(NC(=O)Cc4cn(C)c5ccccc45)cc3C(=O)N([C@H](C)CO)C[C@H]2C)cc1,-8.14% (inactive)
7,CCS(=O)(=O)NCC[C@H]1CC[C@@H](NC(=O)Nc2cc(Cl)cc(Cl)c2)[C@@H](CO)O1,-5.94% (inactive)
8,Cc1ccc(S(=O)(=O)Nc2ccc3c(c2)C(=O)N([C@H](C)CO)C[C@@H](C)[C@H](CN(C)Cc2ccccc2)O3)cc1,-12.1% (inactive)
9,C[C@@H]1CN([C@H](C)CO)C(=O)c2cccc(NS(=O)(=O)c3cn(C)cn3)c2O[C@@H]1CN(C)Cc1ccc(C(F)(F)F)cc1,-1.87% (inactive)
10,CN1CCN(CCC(=O)N/N=C/C=C2\N(C)c3ccccc3C2(C)C)CC1,17.1% (inactive)
11,N#Cc1ccc(-c2ccc3c(c2)[C@H]2[C@H](CCN2Cc2ccc4c(c2)OCO4)[C@@H](CO)N3)cc1,-7% (inactive)
12,CCCNC(=O)C[C@H]1CC[C@@H]2[C@H](COC[C@H](O)CN2S(=O)(=O)c2ccccc2F)O1,-0.728% (inactive)
13,O=C(C[C@@H]1CC[C@H](NC(=O)CN2CCOCC2)[C@@H](CO)O1)NCCc1ccccc1,-5.55% (inactive)
14,C[C@@H]1CN([C@@H](C)CO)C(=O)c2cc(NC(=O)Nc3ccc4c(c3)OCO4)ccc2O[C@@H](C)CCCCO[C@H]1CN(C)C(=O)Nc1ccc(C(F)(F)F)cc1,-7.26% (inactive)
15,O=C(C1CC1)N1CC(=O)N2[C@H](CO)[C@@H](c3ccc(-c4ccccc4F)cc3)[C@@H]2C1,6.24% (inactive)
16,N[C@@H](Cc1ccccc1)C(=O)N1CCOCC1,-8.48% (inactive)
17,O=C(CSC(=S)N1CCOCC1)c1ccccc1,-7.05% (inactive)
18,O=C(C[C@@H]1CC[C@H](NC(=O)Nc2ccc3c(c2)OCO3)[C@H](CO)O1)NCc1ccccc1,2.06% (inactive)
19,CNC[C@H]1Oc2cc(C#CC3CCCC3)ccc2S(=O)(=O)N([C@H](C)CO)C[C@@H]1C,-10.8% (inactive)
20,CO[C@@H]1CN(C)C(=O)c2cc(NC(=O)Nc3cccc(Cl)c3)ccc2OC[C@@H](C)N(C)C[C@@H]1C,7.96% (inactive)
21,CO[C@@H]1CN(C)C(=O)c2ccc(NC(=O)c3ccccc3F)cc2OC[C@@H](C)N(CC2CCOCC2)C[C@H]1C,-3.01% (inactive)
